Screening data (PubChem BioAssay)
Hits are enriched below; roughly 2.7% of the tested compounds scored in any of these assays.
KKLEB cytotox = CF airway cell cytotoxicity counter-screen | KKLEB CF airway cells viability, ATPlite luminescence, overnight; stronger effect = lower value; cells stimulated with P. aeruginosa culture filtrate | activity change (cytotoxicity), % at 5 µM | 0.36% of 360,000 active;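 active = corrected activity change at or below -50% at 5 µM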
Shn3 3UTR inh = inhibitors of Schnurri-3 3'UTR reporter in osteoblasts; inhibition, % at 12.5 µM; AID 588674; Clone20 osteoblast Shn3 3'UTR firefly luciferase, 24 h; 0.52% of 360,000 active;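 active = mean inhibition of at least 75% with every replicate also reaching 75%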;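 also: 0% = median of neutral control wells and 100% = pilot-screen positive control compound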
TRPM1 prom inh = reduces MITF-dependent TRPM1 promoter luciferase signal. inhibition, % at 12.5 µM. AID 488899. 0.83% of 330,000 active. SK-MEL-5 TRPM1 promoter luciferase, 24 h;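 active = mean inhibition across replicates of 60% or more, whatever share of single replicates reaches that level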
CF NFkB block = blocks PAF-induced NF-kB reporter in cystic fibrosis cells | KKLEB NF-kB-GFP reporter, GFP fluorescence overnight | AID 588850 | 0.86% of 360,000 active | inhibition, % at 5 µM;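 active = at least 50% inhibition at 5 µM, scaled per plate between neutral and stimulator controls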;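 also: PAF is a Pseudomonas aeruginosa culture filtrate used as stimulus; plate controls were PAF-stimulated DMSO wells for no effect and unstimulated DMSO wells for full effect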
HIF-2a inh = inhibitors of HIF-2a; 786-0 RCC cells HIF-2a reporter, luciferase luminescence, overnight; inhibition, % at 18.8 µM; 0.72% of 360,000 active; AID 624352;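 active = inhibition of the luminescence signal of 40% or more relative to plate controls, in a single-dose primary screen at 18.75 µM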
Peg3 promoter = inhibitors of Peg3 promoter. inhibition, % at 20 µM. 1.7% of 360,000 active. HeLa PEG-Prom luciferase reporter, luminescence, overnight;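 active = inhibition of at least 50% at 20 µM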
The depositor's hits bear a star; ? = inconclusive; / = no result given.

SMILES	KKLEB cytotox	Shn3 3UTR inh	TRPM1 prom inh	CF NFkB block	HIF-2a inh	Peg3 promoter
CCCCC[C@H](C)N1C[C@@H](COCc2ccccc2)Oc2cc(N3CCC[C@@H]3COC)ccc2S1(=O)=O	/	/	/	/	-3	/
CC(=O)Nc1cccc(C(=O)/C=C/c2ccc(C)cc2)c1	-8	-9	23	36	-18	97*
COc1cccc(C(C(=O)NC2CCCC2)N2CCN(c3ncccc3C#N)CC2)c1OC (stereo unspecified)	/	/	/	/	0	/
CCCCOCCCNC(=O)C[C@@H]1C[C@@]2(C(=O)OCC)CCCC=C2N(Cc2ccc(Cl)cc2Cl)C1=O	/	/	/	/	-13	/
Cc1c(Cl)cccc1NC(=S)/C(=C(\[O-])c1ccc(Cl)s1)[n+]1ccccc1	9	2	20	-7	-10	58*
CN1CCN(Cc2cc(COCc3ccccc3)c3cccnc3c2O)CC1	5	74	79*	9	11	41
CCSc1nc(N)nc2c1ncn2C1OC(CO)C(O)C1O (stereo unspecified)	6	0	-1	-10	2	-16
CC(C)(C)c1ccc(C2CC2C(=O)N/N=C\c2ccc[nH]2)cc1 (stereo unspecified)	-42	95*	5	58*	-25	-8
O=C(CNC(=O)c1ccc(F)cc1)N/N=C/c1cc(Br)ccc1OCc1ccccc1	0	-9	-10	8	-34	-7
Cc1cc2c(cc1C)-n1nnnc1C(N1CCN(c3ccccc3F)CC1)C(=O)N2 (stereo unspecified)	/	/	/	/	7	/
C#CC[N+]1(CC#Cc2ccccc2)CCCCC1	-4	11	0	6	13	4
O=[N+]([O-])c1ccc(O)c(Nc2ncnc3ccccc23)c1	5	-14	-6	6	-134	-65
Cc1c(NC(=O)c2cc(-c3ccccc3)nc3ccccc23)c(=O)n(-c2ccccc2)n1C	-14	22	11	10	1	42
COc1ccc(N=Nc2ccc(O)c3ncccc23)cc1	2	91*	69*	3	-39	-32
COc1cccc(C(=O)Nc2nnc(S(=O)(=O)N(C)Cc3ccccc3)s2)c1	0	0	-3	20	7	55*
Cc1ccc2c(c1C)-c1c(ccc(C)c1C)C(=O)C2=O	-53*	54	108*	86*	66*	95*
COC(=O)/C(=C\c1cc(OC)c(OC)c(OC)c1)c1nc2ccccc2[nH]1	2	15	2	6	13	10
CC(C)C(C(=O)NCc1ccccc1)N1CCN(C(=O)C2CCCO2)CC1 (stereo unspecified)	/	/	/	/	-5	/
Cc1ccc(-c2nnc(SCc3ccc(C#N)cc3)n2Cc2ccco2)cc1	-8	-27	14	-27	39	35
Cc1cccc(Cl)c1NC(=O)NCCCN1CCCCC1C (stereo unspecified)	4	-6	/	5	0	2
CCC(=O)N1CCC1(C)C(=O)Nc1cc(-c2ccccc2)nn1C (stereo unspecified)	11	-30	/	9	-213	-198
CCc1ccc(/C=C2\SC(=S)N(CCCC(=O)Nc3ccccc3C(=O)O)C2=O)cc1	1	32	10	19	81*	34
COc1cccc(N=Nc2ccc(O)c3ncccc23)c1	-81*	80	52	100*	-123	-91
N#CCSc1nc2ccccc2c2nc3ccccc3n12	-46	0	77*	42	-4	40
O=C(CNC(=S)N(Cc1ccccc1)Cc1ccccc1F)NCc1ccc(Cl)cc1	3	17	-7	16	5	52*
SMILES	KKLEB cytotox	Shn3 3UTR inh	TRPM1 prom inh	CF NFkB block	HIF-2a inh	Peg3 promoter
Cc1cc(C)c(C)c(OCC(=O)NCC2CCCO2)c1 (stereo unspecified)	-13	-39	11	8	7	1
O=C(NN=Cc1c(O)ccc2ccccc12)c1ccncc1	4	90*	75*	-11	-4	45
CN1C(=O)[C@H]2[C@@H](c3ccc(C(F)(F)F)cc3)N[C@]3(CCCN(CC4CCCCC4)C3=O)[C@H]2C1=O	-25	24	/	5	10	2
CCOC1(OCC)OC(c2ccccc2)=C(C#N)C(C=Cc2ccccc2)C1(OCC)OCC (stereo unspecified)	-8	6	/	-2	0	27
CC1(C(=O)NCc2ccco2)CCN1C(=O)C1(c2ccccc2)CC1 (stereo unspecified)	-2	-2	/	-1	6	1
CCCC(=O)NC(c1ccc(OC)c(OC)c1)c1cc(Cl)c2cccnc2c1O (stereo unspecified)	-5	88*	?	-2	6	48
Cc1ccc2nc3n(c(=O)c2c1)-c1cc2ccccc2cc1C(=O)NC3Cc1ccc(O)cc1 (stereo unspecified)	-7	25	/	-22	10	69*
CCN1CCN(c2ccc(NC(=O)CCc3c(C)nc4c(-c5ccccc5)c(C)nn4c3C)cc2)CC1	-27	2	16	-6	23	70*
Cn1c(Oc2cccnc2CN2CCCC2)nc2cc(-c3cccc(C(F)(F)F)c3)sc2c1=O	13	-31	/	-52	-115	-56
O=C(O)CSc1nnc(NC(=O)c2ccc3c(c2)OCO3)s1	-19	31	20	8	41*	39
COc1ccc(/C=C/c2ccc3cccc(O)c3n2)c(OC)c1OC	-15	19	-19	-27	-187	86*
COc1ccc(-c2nc(SCC(=O)Nc3nccs3)c(-c3ccc(Cl)cc3)[nH]2)cc1	-16	23	/	10	-2	52*
O=C(Oc1cccc(OC(=O)c2ccco2)c1)c1ccco1	6	1	10	-9	15	1
Cn1cc(C(=O)N/N=C/c2c(O)ccc3ccccc23)ccc1=O	-4	91*	69*	-12	-2	42
Cc1cccc(NC(=O)CCS(=O)(=O)c2ccc3nc(C)sc3c2)c1	13	0	/	-4	12	11
COc1ccc(OC)c(S(=O)(=O)N2CCN(c3ccccc3)CC2)c1	13	6	-3	-12	9	17
CN(C)Cc1csc(NC(=O)Nc2ccccc2Cc2ccccc2)n1	7	-20	/	4	-13	-2
O=C(NCc1ccccc1)C(c1cc2ccccc2o1)n1c(=O)c(-c2ccco2)nc2ccccc21 (stereo unspecified)	/	/	/	/	-162	/
O=C1c2ccccc2C(=O)C1c1ccnc2ccccc12	-70*	43	36	-134	24	83*
CCCc1cc(=O)oc2c(CNc3ccc(OCC)cc3)c(O)ccc12	-3	-11	4	53*	13	36
OC(c1ccc(F)c(F)c1)c1ncc(-c2cccc(C(F)(F)F)c2)[nH]1 (stereo unspecified)	-7	30	/	28	9	24
